Measured values from PubChem BioAssay (NCI).
This is part of a sample that, as a whole, favours compounds with a hit. Of some 79,000 tested, about 15% had one in any assay. Active and inactive are the calls of the source. Cut-off read from the data, not from the text of the source: active = growth inhibition above about 70%; inactive = the rest.

Legend:
[1] = NCI Yeast Anticancer Drug Screen. Data for the rad50 strain (AID 155);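 note: 0% = growth of vehicle-only cultures of the same strain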; settings: S. cerevisiae rad50 strain growth inhibition; at 50.0 µM; stronger effect = higher value
Method in brief: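 Yeast carrying a defined DNA repair defect were exposed to test compounds, and growth was compared with vehicle-treated controls to give percent inhibition.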

[2] = NCI Yeast Anticancer Drug Screen. Data for the mec2-1 strain (AID 157); settings: S. cerevisiae mec2-1 strain, at 50.0 µM, stronger effect = higher value
Method in brief: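 Cells of the genetically defined mec2-1 yeast strain are incubated with test compound. Inhibition of growth is calculated against vehicle-treated controls.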

[3] = NCI Yeast Anticancer Drug Screen. Data for the sgs1 mgt1 strain (AID 161);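 note: 0% = growth of cultures given vehicle only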; settings: S. cerevisiae sgs1 mgt1 strain, at 50.0 µM, stronger effect = higher value
Method in brief: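 Test agents were incubated with a DNA-repair-mutant yeast strain. Growth was then read and compared against vehicle-treated controls.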

[4] = NCI Yeast Anticancer Drug Screen. Data for the cln2 rad14 strain (AID 165);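 note: 0% = growth equal to vehicle treated cultures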; settings: S. cerevisiae cln2 rad14 strain, at 50.0 µM, stronger effect = higher value
Method in brief: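 The screen exposed genetically defined yeast (cln2 rad14) to test compounds and scored growth inhibition relative to vehicle-treated controls.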

[5] = NCI Yeast Anticancer Drug Screen. Data for the bub3 strain (AID 167); settings: S. cerevisiae bub3 mutant strain, at 50.0 µM, stronger effect = higher value
Method in brief: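 Compounds were applied to a genetically altered yeast strain carrying a cell-cycle control defect. Growth inhibition was scored against vehicle-treated controls.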

[6] = NCI Yeast Anticancer Drug Screen. Data for the mlh1 rad18 strain (AID 175); settings: S. cerevisiae mlh1 rad18 strain growth inhibition; at 50.0 µM; stronger effect = higher value
Method in brief: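 Compound-treated yeast growth, normalised to vehicle controls. Strain bears defined DNA repair mutations.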

Measured: growth inhibition

CCOC(=O)CC(Br)C(=O)CBr (configuration not stated)
inactive: [1] -9.15% | [2] 11% | [3] 7.15% | [4] -17.8% | [5] 2.6% | [6] -9.6%

O=[N+]([O-])c1ccc(/C=C/C=C/C=C/C=C/c2ccc(S(=O)(=O)F)cc2Cl)c(Cl)c1
inactive: [1] -1.05% | [2] -2.85% | [3] -14.8% | [4] 7.15% | [5] -10.3% | [6] -1.2%

CCOC(=S)S.[Ag]
inactive: [1] 1.6% | [2] -17.4% | [3] -2.05% | [4] -31.6% | [5] -15.2% | [6] 14.4%

COC(=O)CCP(CCC(=O)OC)c1ccccc1
inactive: [1] -3.9% | [2] -11% | [3] -7.15% | [4] -10.7% | [5] -4.85% | [6] 1.1%

C=CC(=O)OC(C)C
inactive: [1] 21.6% | [2] 11.2% | [3] 2.35% | [4] -1.7% | [5] 33.8% | [6] 15.8%

CCCCCC(=O)C[n+]1ccccc1 (tested in a mixture with another compound)
inactive: [1] -11.7% | [2] -1.4% | [3] -20% | [4] -36% | [5] 24.4% | [6] -9.15%

O=C(NN=C1CCN(Cc2ccccc2)CC1)C(O)(c1ccccc1)c1ccccc1
inactive: [1] -13.6% | [2] -5.5% | [3] 13.8% | [4] -8.5% | [5] -14% | [6] -0.65%

COC(=S)NP(=O)(NC(=S)OC)NC(=S)OC
inactive: [1] 11.7% | [2] -3.4% | [3] 9.65% | [4] -35% | [5] -1.95% | [6] 8.25%

CCCCOP(=O)(OCCCC)SCl
inactive: [1] -9.4% | [2] 1.7% | [3] 3.2% | [4] 13.9% | [5] -11.1% | [6] 6%

CC1(C)N(C(=S)Nc2ccccc2)C1(C)C
inactive: [1] 6.45% | [2] 1.3% | [3] 5.25% | [4] -26.2% | [5] -5.2% | [6] 5.8%

O=[N+]([O-])/C=C\c1c[nH]c2ccc(OCc3ccccc3)cc12
inactive: [1] 52.5% | [2] 30.8% | [3] 53.4% | [4] 45.4% | [5] 55.5% | [6] 40.9%

Brc1ccc(-c2csc3c4ccccc4cc[n+]23)cc1
inactive: [1] 14.6% | [2] -3.25% | [3] 12.2% | [4] -2.45% | [5] 21.8% | [6] -1.75%

COP1(=S)OCC2CCC[C@@H]2O1 (some centres not stated)
inactive: [1] -19.5% | [2] -26.4% | [3] -33% | [4] 3.2% | [5] -21.9% | [6] -32.1%

CN(C)C(=O)N(CCCl)N=O
inactive: [1] 5.1% | [2] -4.2% | [3] 1.45% | [4] 2.55% | [5] 13.1% | [6] 20.8%

O=C(Nc1ccc(N(CCCl)CCCl)cc1)c1ccc([N+](=O)[O-])cc1
inactive: [1] 20.1% | [2] 0.75% | [3] 3% | [4] -23.6% | [5] -1.05% | [6] -2.6%

NC(N)=N/N=C/c1ccc(Cl)c(Cl)c1
inactive: [1] 8.45% | [2] -3.15% | [3] -8.2% | [4] -9.25% | [5] -3.6% | [6] 21.4%

CC1(C(=N)N)CCOC1=O (configuration not stated)
inactive: [1] 4.4% | [2] 18.5% | [3] -10.8% | [4] 4.5% | [5] -1% | [6] 7.55%

Nc1c(Cl)c(Cl)nc(C(=O)O)c1Cl
inactive: [1] 16% | [2] 9% | [3] 7.05% | [4] 3.8% | [5] 21.5% | [6] 24.2%

CN(C)CCNC(=O)c1cc([N+](=O)[O-])cc2c1Oc1ccccc1O2
inactive: [1] -7.05% | [2] -12.6% | [3] -7.35% | [4] 16.9% | [5] -7.2% | [6] -7.3%

O=P(O)(NCCCl)NCCCl
inactive: [1] -24.4% | [2] -17.9% | [3] -22.7% | [4] -5.6% | [5] -41.1% | [6] -39.5%

COC(=O)C(O)(c1ccccc1)C1CCCC1 (configuration not stated)
inactive: [1] 20.8% | [2] -10.1% | [3] -10.6% | [4] 11.9% | [5] 10.1% | [6] -9.5%

Cc1cccc(CCF)c1
inactive: [1] -8.4% | [2] 8.5% | [3] 1.25% | [4] -3.8% | [5] -0.15% | [6] -4.75%

C=C(C)c1ccccc1 (tested in a mixture with another compound)
inactive: [1] 28% | [2] 9.05% | [3] -19.9% | [4] -8.8% | [5] -3.2% | [6] 10.6%

O=C1/C(=C\c2ccccc2)C2OCC=C3CN4CCC56c7ccccc7N1C5C2C3CC46 (configuration not stated)
inactive: [1] -18.6% | [2] -33.1% | [3] -3.9% | [4] -3.25% | [5] -19.9% | [6] -9.05%

CC(=O)OCC1OC(n2ncc3c(N4CC4)ncnc32)C(OC(C)=O)C1OC(C)=O (configuration not stated)
inactive: [1] 7.7% | [2] -12.6% | [3] -21.3% | [4] 6.65% | [5] 1.45% | [6] 4.25%

CN(C)CC1C(O)C2CCN1CC2 (configuration not stated)
inactive: [1] 3.95% | [2] 9.3% | [3] -3.1% | [4] -5.3% | [5] -5.5% | [6] -1.85%

COC(=O)CN(C)P(=O)(N1CC1)N1CC1
inactive: [1] 13.4% | [2] 7.15% | [3] -4.1% | [4] -10.2% | [5] -2.8% | [6] -10.1%

Cc1cccc(C)c1NC(=O)C(=O)C1C(=O)NC(=O)NC1=O
inactive: [1] -45.5% | [2] -2.6% | [3] -6% | [4] 15.8% | [5] -17.1% | [6] -31.9%

CC1(C)CN=C(NN=C(/C=C/c2ccc(C(F)(F)F)cc2)/C=C/c2ccc(C(F)(F)F)cc2)NC1
inactive: [1] 21.6% | [2] 10.4% | [3] 15.3% | [4] 20.2% | [5] 32.2% | [6] 46.8%

OC(c1ccc2ccccc2n1)C1CCCCN1 (configuration not stated)
inactive: [1] 14.2% | [2] -6.45% | [3] 7.05% | [4] -8.15% | [5] -1.7% | [6] 11.1%

O=C(c1ccccc1)C1NC1c1ccccc1 (configuration not stated)
inactive: [1] 13.8% | [2] 39.4% | [3] 1.65% | [4] -16.6% | [5] 19.8% | [6] 10.2%

CCC1(CCC(C)C)C(=O)NC(=NCCCC(N)C(=O)O)NC1=O (configuration not stated)
inactive: [1] 11.1% | [2] -0.35% | [3] 7.6% | [4] 30.3% | [5] 3.25% | [6] 13.1%

COc1ccc2[nH]c3c(c2c1)CCNC3C (configuration not stated)
inactive: [1] 2.3% | [2] -12.6% | [3] 2.6% | [4] -52.1% | [5] 5.4% | [6] -17.3%

CCC[CH2][Sn]([Br])([c]1ccccc1)[c]1ccccc1
active: [1] 99% | [2] 99% | [3] 99.4% | [4] 99.1% | [5] 99% | [6] 98.9%

Cc1cc(S(=O)(=O)F)ccc1O
inactive: [1] -3% | [2] -6.2% | [3] -16.5% | [4] -42.8% | [5] -2.6% | [6] -1.3%

COCCOC(=O)NCP(Cl)(CNC(=O)OCCOC)(CNC(=O)OCCOC)CNC(=O)OCCOC
inactive: [1] -11.6% | [2] -4.85% | [3] -29.8% | [4] -19.7% | [5] -1.75% | [6] -5.75%

Cc1ccc(S(=O)(=O)OC2CN3CCC2CC3)cc1 (configuration not stated)
inactive: [1] 62.4% | [2] -2.95% | [3] 42.7% | [4] 26.8% | [5] 38.4% | [6] 51.5%

O=C(CN1C(=O)C2CCCCC2C1=O)N1CC1 (configuration not stated)
inactive: [1] -7.8% | [2] 0.1% | [3] -11.7% | [4] 5.85% | [5] -6.6% | [6] -9.3%

O=CNC(CSC(c1ccccc1)c1ccccc1)C(=O)O (configuration not stated)
inactive: [1] 0.25% | [2] -5.55% | [3] -10.9% | [4] -26.4% | [5] 20.2% | [6] 4.4%

O=C(Nc1c(Cl)cc([N+](=O)[O-])cc1Cl)C(=O)C1C(=O)NC(=S)NC1=O
inactive: [1] 11.9% | [2] -28.4% | [3] -12.1% | [4] 7.65% | [5] 10.6% | [6] -5.9%

N.N.N.N.O=C([O-])C(Cl)Cl.O=C([O-])C(Cl)Cl.[Co+3].[O-][Cl+3]([O-])([O-])[O-]
inactive: [1] -10.1% | [2] -13.2% | [3] -23.1% | [4] -15.2% | [5] -6.1% | [6] -13.6%

C#C[C@]1(O)CC[C@H]2[C@@H]3CCC4=C/C(=N/OC(=O)c5cccc6c(=O)c7ccccc7[nH]c56)CC[C@@H]4[C@H]3CC[C@@]21C
inactive: [1] 1.6% | [2] -4.5% | [3] 11.3% | [4] 9.7% | [5] -24.9% | [6] -3.55%
